# Screening results: PubChem BioAssay, National Center for Advancing Translational Sciences (NCATS)
# G9a block: inhibitors of human histone lysine methyltransferase G9a | G9a H3K9 monomethylation, AlphaScreen, 2 h | Potency, µM (titrated, usually from 102 µM), usual class: inhibitors | actives 8.8% (n = 350,000) | AID 504332; note: nearly all actives have a fitted effect of over 75% in size
#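 Enzyme 20 nM + cpd, 15 min RT; add b-H3K9 pep 500 nM / SAM 20 uM; 2 h RT; anti-H3K9me1 Ab 0.5 ug/mL + SA donor / anti-rabbit acceptor beads 20 ug/mL each, 10 min; AlphaScreen read.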
# CCT chaperon mod: modulators of cytosolic chaperonin (CCT/TRiC) activity; purified chaperonin ATPase assay, HTRF ADP detection, 30 min; activity change, % (test concentration not listed), hits read low; actives 0.3% (n = 360,000); in the data active = activity change below about -30%
#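 First, chaperonin was dispensed at 40 nM or 20 nM final depending on batch activity. Next, compounds were pinned at 76 uM and ATP added at 10 uM. After 30 min at 37 °C, ADP detection reagents ran 30 min at ambient temperature.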
# Mm-Cpn inhibitor: M. maripaludis TRiC chaperonin inhibition; purified Mm-Cpn ATPase, ADP Transcreener TR-FRET; actives 0.031% (n = 330,000); AID 504842; Potency, µM (doses to about 76.9 µM), hits mostly inhibitors; note: nearly all actives have a fitted effect of over 80% in size
#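 Quantitative HTS used 25 nM Mm-CPN and 10 uM ATP in magnesium/KCl Tris buffer, pH 7.4, with 1 mM DTT. Hydrolysis ran 30 min at 37°C; ADP was read by HTRF.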
# Sfp PPTase inh: Sfp phosphopantetheinyl transferase inhibition; Q9F4F7; Potency, µM, actives largely listed as inhibitors; actives 3.5% (n = 310,000); Biochemical Sfp PPTase activity, qHTS;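 note: the enzyme is Sfp with the accession as filed and its product quenches rhodamine fluorescence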
#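 Sfp 15 nM + cpd, 15 min RT; start w/ rhodamine-CoA 5 uM, BHQ-2-YbbR 12.5 uM (final); 50 mM Hepes pH 7.6, 10 mM MgCl2, 0.01% NP-40, 0.01% BSA; read 525/598 nm at 0 and 30 min.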
# PLK1 PBD inh: blocks phosphopeptide binding to human PLK1 polo-box domain; P53350; Plk1 PBD binding of FITC phosphopeptide, fluorescence polarization; Potency, µM, hits mostly inhibitors; actives 2.8% (n = 360,000); AID 720504; note: series mostly up to about 57 µM; nearly all actives have a fitted effect of over 65% in size
# Target sequence (P53350 whole entry, looked up, the tested form may be a part): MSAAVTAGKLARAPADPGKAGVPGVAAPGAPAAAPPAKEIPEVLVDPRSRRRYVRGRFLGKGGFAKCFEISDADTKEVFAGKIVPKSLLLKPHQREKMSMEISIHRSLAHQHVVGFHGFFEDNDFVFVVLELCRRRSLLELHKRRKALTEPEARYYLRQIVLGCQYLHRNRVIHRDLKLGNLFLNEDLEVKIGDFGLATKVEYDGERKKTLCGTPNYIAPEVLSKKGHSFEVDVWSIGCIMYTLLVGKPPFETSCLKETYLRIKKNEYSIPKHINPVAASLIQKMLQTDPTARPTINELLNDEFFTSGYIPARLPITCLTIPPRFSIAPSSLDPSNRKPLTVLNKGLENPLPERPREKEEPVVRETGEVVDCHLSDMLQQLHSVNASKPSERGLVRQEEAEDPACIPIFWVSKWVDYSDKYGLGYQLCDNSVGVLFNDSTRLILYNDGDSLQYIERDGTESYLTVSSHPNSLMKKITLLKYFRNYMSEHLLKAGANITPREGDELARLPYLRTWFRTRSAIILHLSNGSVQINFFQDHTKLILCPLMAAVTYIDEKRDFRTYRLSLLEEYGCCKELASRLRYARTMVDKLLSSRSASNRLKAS
# VDR inh: inhibitors of human vitamin D receptor; Potency, µM, most hits filed as inhibitors; AID 504847; VDR-SRC2-3 peptide fluorescence polarization, 2 h; actives 0.93% (n = 400,000)
#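 Fluorescence polarization assay measuring small-molecule disruption of VDR binding to the coregulator peptide SRC2-3. Compounds were pin-transferred (23 nl) into the reagent mix and incubated 2 h at room temperature before reading.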
# A number is an active result; 0 = inactive; ? = inconclusive; - = no result shown; ! = not confirmed by another sample; [ ] = remark or other dose. Rows were chosen to be rich in hits. Some 10% of all compounds tested hit in one or more screens of this group. Unless noted, calls come from the whole dose curve; as a rule, active = well fitted curve in the direction sought with a large enough effect; inconclusive = small, poorly fitted or top-dose-only effect, or another doubt; inactive = no such curve, though single readings can be large; an effect the other way counts as inactive or inconclusive.
SMILES,G9a block,CCT chaperon mod,Mm-Cpn inhibitor,Sfp PPTase inh,PLK1 PBD inh,VDR inh
O=C(O)c1ccc(Nc2nc3ccc(Cl)cc3[nH]2)cc1,45µM,0,0,0,0,0
O=C(C1CCC(CNS(=O)(=O)c2cccc3cccnc23)CC1)N1CCCC1 (stereo not given),0,0,0,0,0,0
CCC(=O)c1ccc(OCCn2cncn2)cc1,0[12.7 µM],0,0,0,0,0
Cc1c(C)n(Cc2ccccc2)c2ncnc(NN)c12,0,0,0,56µM,0,0
Cc1cccc(CSc2nnc(-c3ccccn3)n2N)c1,14.1µM,0,0,0,0,0
COc1ccc(S(=O)(=O)N(C)C)cc1NC(=O)c1ccc(OCC(=O)N2CCOCC2)c(OC)c1,50.1µM,0,0,-,0,0
CC(C)c1c(C(=O)N/N=C/c2ccc(OCc3ccc(F)cc3)cc2)nnn1-c1nonc1N,0,0,0,0,21µM,0
NS(=O)(=O)c1ccc(CNC(=O)/C=C/c2ccco2)cc1,40µM,0,0,20µM,?,0
CC(=O)Nc1ccc(NC(=O)c2ccc(-c3ccc([N+](=O)[O-])cc3)o2)cc1,-,0,0,0,0,0
CC(C)CO/N=C1/C[C@@H](O)[C@@H](O)[C@@H]2[C@@H]3C(=O)N(C4CCCCC4)C(=O)[C@H]3CC[C@@H]12,-,-,-,0,-,-
CCc1ccc(NC(=O)c2sc3ncnc(N(C)C4CCCCC4)c3c2C)cc1,0,-,-,-,-,0
C=CCc1cc(OC)ccc1OCCCCn1cncn1,28µM,0,0,?,0,0
CCC(C)NCCOCCOc1ccc(Cl)c2ccccc12 (stereo not given),13µM,0,0,20µM,0,0
CC(C)c1ccc(Nc2nc(CC(=O)O)cs2)cc1,39.8µM,0,0,0,0,0
CO/N=C/c1c(C(=O)OC)nn(-c2ccccc2)c1Cl,0,0,0,0,3.77µM,?
O=C(COc1ccc(Br)cc1)N/N=C1/SCC(=O)N1Cc1ccco1,0,0,0,0,24µM,?
CCCOc1ccc(/C=c2\sc3nc(-c4ccco4)nn3c2=O)cc1OCC,?,0,0,0,0,0
CCOC(=O)c1nc(S(C)(=O)=O)ncc1N1CCOCC1,0,0,0,0,0,0
COC(=O)c1nn(-c2cccc(C)c2)c2nnc(Cc3ccc(C)cc3)c(=O)n12,0,0,0,0,0,0
OC(CNCCc1ccc(C(F)(F)F)cc1)COC(c1ccccc1)c1ccccc1 (stereo not given),?,0,0,56µM,0,0
O=C(N=C1c2ccccc2CN1c1ccccc1)c1cccc([N+](=O)[O-])c1,50.1µM,0,0,0,0,0
Cc1ccc(C)c(N2CCN(C(=O)c3cc(C)nc4c3c(C)nn4-c3ccccc3)CC2)c1,0,-,-,-,-,0
Cc1nc(-c2cccc(S(=O)(=O)N3CCC(C(=O)NCc4ccccc4)CC3)c2)no1,0,-,-,-,-,0
Cc1ccc(C)c(N(C)C(=O)C2CCN(S(=O)(=O)c3cccc4nsnc34)CC2)c1,0,-,-,-,-,0
Cc1cc2c(cc1S(=O)(=O)N(C)CC(=O)Nc1cccc(C#N)c1)OCC(=O)N2,0,-,-,-,-,0
SMILES,G9a block,CCT chaperon mod,Mm-Cpn inhibitor,Sfp PPTase inh,PLK1 PBD inh,VDR inh
CCOC(=O)C1CCCN(c2cc(C)nc3c(-c4ccccc4OC)c(C)nn23)C1 (stereo not given),0,-,-,-,-,0
CCn1c(N)c(C(N)=O)sc1=S,?,0,0,14µM,27µM,0
CCOc1cc(CNc2ccccc2SC)ccc1O,?,-,0,56.2µM,-,-
COc1cccc(/C(O)=C2/C(=O)C(=O)N(CCN(C)C)C2c2ccccn2)c1 (stereo not given),22.4µM,0,0,?,0,0
CCn1ccnc1CN(C)Cc1cn(-c2ccc(C)cc2)nc1-c1ccc(F)cc1,0[0.501 µM],0,0,?,0,0
CSc1nc(N)c2ncn([C@@H]3O[C@H](COP(=O)(O)OP(=O)(O)O)[C@H](O)[C@H]3O)c2n1,0[12.7 µM],-,-,-,-,-
CCOC(=O)C1CCN(S(=O)(=O)c2ccc3c(c2)NC(=O)C(C)S3)CC1 (stereo not given),?,0,0,0,0,0
CCOc1cc(/C=N/Nc2ccccc2Cl)ccc1OCC(=O)O,10µM,0,0,0,0,0
Nc1c(Cl)cc2c(c1Oc1ccccc1)C(=O)c1ccccc1C2=O,10µM,0,0,0,0,0
Cc1cc(C)cc(N2C(=O)CC(Sc3ncn[nH]3)C2=O)c1 (stereo not given),-,0,0,35µM,24µM,0
O=C(Nc1cc(Br)c(O)c(Br)c1)c1cccc(NC(=O)c2ccco2)c1,39.8µM,0,0,?,0,0
Cc1ccccc1N/C(=N/S(=O)(=O)c1ccccc1)c1ccc(F)cc1,0,0,0,0,37.7µM,0
Cn1c(SCC(=O)N/N=C/c2ccccn2)nnc1-c1ccccc1,0,0,0,44.7µM,0,0
CSc1ccc(C2Nc3cccc4cccc(c34)N2)cc1,0[0.501 µM],0,0,0,0,0
CN1CCC(=O)N(C(CSc2ccc(Br)cc2)Cc2ccccc2)CC1 (stereo not given),-,-,-,0,-,?
Cc1ccc(SCC(=O)NNC(=O)c2ccccc2)cc1C,0,0,0,0,0,0
COc1ccc(N2CCN(C(=O)c3ccc(SC)cc3OC)CC2)cc1,28.2µM,0,0,0,0,0
Cc1cc(C)cc(NC2=NCC(=O)N2Cc2ccccc2)c1,0[12.7 µM],0,0,0,?,0
COc1cccc(CN(C)C(=O)c2ccc(N3CCCC3)c([N+](=O)[O-])c2)c1,50µM,0,0,0,0,0
O=C(Nc1cccc(Cl)c1)c1ccc2nc(CCc3ccccc3)oc2c1,0,-,-,-,-,0
CCN(Cc1ccccc1)C(=O)CCS(=O)(=O)c1cc2c(cc1Cl)NC(=O)CO2,50µM!,0,0,0,0,0
COc1ccc(NC(=O)Nc2cccc(-c3cn4cccnc4n3)c2)cc1,0,-,-,-,-,0
CCOC(=O)c1cccc(NC(=O)c2cc3ccccc3o2)c1,0,0,0,0,0,0
O=C(O)c1cccc(NC(=S)NCc2ccccc2)c1,0,0,0,0,0,0
C/C(CC(=O)NCc1ccccc1)=N\NC(=O)c1cnccn1,40µM,0,0,?,0,0
SMILES,G9a block,CCT chaperon mod,Mm-Cpn inhibitor,Sfp PPTase inh,PLK1 PBD inh,VDR inh
CCOc1ccc(-c2nnc(N3CCOCC3)c3ccccc23)cc1,0,0,0,0,0,0
CC(C)c1ccc(/C=C/C(=O)NCc2ccc(S(N)(=O)=O)cc2)cc1,?,0,0,0,0,0
Cn1nnnc1Sc1ccc([N+](=O)[O-])cc1Cl,0,0,0,0,0,0
COc1ccc(CNc2nc3ccccc3n2C)c(OC)c1,0,0,0,?,0,0
Cc1ccc(S(=O)(=O)/N=C(/Sc2ccccc2C(=O)O)c2ccccc2)cc1,-,0,0,79.4µM,18.9µM,0
O=C(NCc1ccc(F)cc1)c1c(O)nc2ccccn2c1=O,0,-,-,-,-,0
Cn1cc(S(=O)(=O)c2ccccc2)c(=O)c2cc(Cl)ccc21,-,0,0,0,27µM,?
CCOC(=O)c1ccccc1NC(=O)c1cn(CC)c2nc(C)ccc2c1=O,0,0,0,0,27µM,?
Cc1c(C(=O)Nc2ccc(F)c(F)c2)oc2ccc(S(=O)(=O)N(C)C3CCCCC3)cc12,0,-,-,-,-,0
CC(=O)Nc1cccc(-c2nc3ccccc3[nH]2)c1,0,0,0,0,0,0
